For 54 molecules, normalized B-score (activity score, 25-100; higher = stronger inhibition) results are on record in PubChem BioAssay AID588511 (Johns Hopkins Ion Channel Center, 2011).

Structures are written as SMILES. Hit rate of the full screen: of about 310,000 compounds, about 3,600 (1.2%) were called active.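 Rule for the calls: active = ratio plate-corrected score three or more library SD toward inhibition, starting fluorescence score within five deviations; inactive = the rest.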 What follows is part of a selection rich in actives, with near analogues and random picks from the rest.

The target of this experiment is Anoctamin-1 (Mus musculus) (UniProt Q8BHY3). The experiment is described as follows: blockers of mouse ANO1 Ca-activated Cl channel – cell-based, HTS, primary screen (AID 588511).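 For normalized B-score (activity score, 25-100; higher = stronger inhibition): score derived from kinetic fluorescence span divided by baseline fluorescence per well.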 The note with it: HEK293 TMEM16A/YFP iodide influx fluorescence, ionomycin; at 10 µM.
Anoctamin-1 (Mus musculus), sequence (Q8BHY3 whole entry, looked up): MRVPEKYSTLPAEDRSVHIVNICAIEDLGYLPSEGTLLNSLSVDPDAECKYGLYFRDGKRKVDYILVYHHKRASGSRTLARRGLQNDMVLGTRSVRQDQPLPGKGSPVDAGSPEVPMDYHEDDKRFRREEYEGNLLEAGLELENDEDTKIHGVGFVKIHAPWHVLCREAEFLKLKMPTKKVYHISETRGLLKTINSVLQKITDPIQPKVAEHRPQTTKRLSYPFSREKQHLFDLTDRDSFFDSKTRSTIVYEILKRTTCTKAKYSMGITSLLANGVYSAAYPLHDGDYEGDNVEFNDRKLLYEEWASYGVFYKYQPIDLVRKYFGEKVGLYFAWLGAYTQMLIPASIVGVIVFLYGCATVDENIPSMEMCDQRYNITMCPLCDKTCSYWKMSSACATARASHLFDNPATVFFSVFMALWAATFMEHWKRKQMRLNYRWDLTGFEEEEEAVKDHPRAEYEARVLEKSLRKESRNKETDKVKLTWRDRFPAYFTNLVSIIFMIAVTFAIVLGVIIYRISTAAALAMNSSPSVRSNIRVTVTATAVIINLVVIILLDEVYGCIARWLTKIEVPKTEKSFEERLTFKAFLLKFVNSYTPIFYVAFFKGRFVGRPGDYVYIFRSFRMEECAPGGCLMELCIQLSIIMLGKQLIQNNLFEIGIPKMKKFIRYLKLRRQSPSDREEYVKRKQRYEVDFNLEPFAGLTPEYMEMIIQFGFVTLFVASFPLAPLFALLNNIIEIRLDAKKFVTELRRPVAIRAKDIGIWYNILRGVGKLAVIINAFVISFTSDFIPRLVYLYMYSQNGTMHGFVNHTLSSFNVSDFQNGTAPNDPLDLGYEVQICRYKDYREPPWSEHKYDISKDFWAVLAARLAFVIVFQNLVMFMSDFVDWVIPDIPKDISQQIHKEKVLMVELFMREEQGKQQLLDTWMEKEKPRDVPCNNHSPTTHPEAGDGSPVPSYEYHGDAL
Regarding `Cc1ccccc1NC(=O)C(C)c1ccc(-c2ccccc2)c(F)c1` (centres undefined), the normalized B-score (activity score, 25-100; higher = stronger inhibition) is 100 (active). Next, `CC(OC(=O)c1ccc(-n2cnnn2)cc1)C(=O)NCc1ccccc1` (centres undefined): “inactive”; `Nc1nonc1-n1nnc(C(=O)N/N=C/c2cc(Br)ccc2O)c1CSC1=NCCS1`: “inactive”; `Cc1cc(=O)oc2c3c(cc(OCC(=O)N[C@H](C(=O)O)c4ccccc4)c12)OC(C)(C)CC3`: “inactive”. The same measure for `Cc1ccnc(N2C(=O)c3ccccc3C2Nc2ccc3c(c2)OCCO3)c1` (centres undefined): “inactive”; for `CCOC(=O)N1CCN(C(=O)c2ccc(S(=O)(=O)Nc3cccc(C(F)(F)F)c3)cc2)CC1`: “inactive”; for `COc1ccc(/C=C2/SC(=O)N(CCCCCC(=O)Nc3ccccc3C(=O)O)C2=S)cc1`: 100 (active). For the molecule `Clc1ccccc1SCc1nc2ccccc2[nH]1`, the normalized B-score (activity score, 25-100; higher = stronger inhibition) result is “inactive”. Next, `COc1ccc(NC(=O)CCS(=O)(=O)c2cc3c(cc2Cl)NC(=O)CO3)cc1OC`: “inactive”; `CN(C)C(=O)CCC(=O)N1CCCCC1C(=O)Nc1ccc(Oc2ccccc2F)cc1` (centres undefined): “inactive”; `Cc1csc(=NC(=O)c2ccccc2)n1CCO`: “inactive”. The same measure for `N#CCSc1nc2c(c(=O)n1Cc1ccccc1)C1(CCCC1)Cc1ccccc1-2`: “inactive”; for `C=CCC(CC=C)(C(N)=O)c1ccccc1`: “inactive”. With `CCOc1ccc(S(=O)(=O)N2CCCC(C(=O)N3CCC(C(N)=O)CC3)C2)cc1Cl` (centres undefined), the normalized B-score (activity score, 25-100; higher = stronger inhibition) result is “inactive”.

Consider `COc1cccc(-c2nc(CS(=O)(=O)CC(=O)NCCc3ccc(OC)c(OC)c3)c(C)o2)c1`, for which the normalized B-score (activity score, 25-100; higher = stronger inhibition) result is “inactive”. Next, `Cn1nnnc1SCC(=O)Nc1nc2ccccc2s1`: “inactive”; `COc1ccc(C(=O)NC2CCCc3c2cnn3-c2cccc(C)c2C)c(OC)n1` (centres undefined): 100 (active). `CC(=O)c1cccc(NC(=O)N2CCCC2C(=O)NCCC(C)C)c1` (centres undefined): the normalized B-score (activity score, 25-100; higher = stronger inhibition) was 25 (active). Regarding `Cc1ccccc1CN1CCNC(=O)C1CC(=O)NCCC1=CCCCC1` (centres undefined), the normalized B-score (activity score, 25-100; higher = stronger inhibition) entry was “inactive”. The same measure for `CC(C(=O)NC1CCS(=O)(=O)C1)N1C(=O)/C(=C/c2ccc(Cl)cc2)SC1=S` (centres undefined): “inactive”; for `Cc1ccc(OCc2nc3ccccc3n2C)cc1`: “inactive”. Take `COc1ccccc1CNS(=O)(=O)c1ccc2c(c1)NC(=O)CS2`: the normalized B-score (activity score, 25-100; higher = stronger inhibition) entry is “inactive”. The same measure for `Cc1nc(CNS(=O)(=O)c2cccnc2)cs1`: “inactive”; for `CC(Oc1ccc2ccccc2c1)C(=O)NNC(=S)NC(=O)c1ccco1` (centres undefined): 100 (active); for `O=C(CCNC(=O)c1ccc(Br)cc1)NCCCc1ccccc1`: “inactive”. Take `CSc1nc2ccc(S(=O)(=O)N3CCc4ccccc43)cc2s1`: the normalized B-score (activity score, 25-100; higher = stronger inhibition) entry is “inactive”. In the case of `COc1ccc(N(C)S(=O)(=O)c2ccc3c(c2)CC(C)N3C(=O)C2CC2)c(OC)c1` (centres undefined), the normalized B-score (activity score, 25-100; higher = stronger inhibition) entry was “inactive”. For the molecule `COc1ccc(NS(=O)(=O)c2ccc(C)c(C(=O)NNC(=O)c3csc(N4CCOCC4)n3)c2)cc1`, the normalized B-score (activity score, 25-100; higher = stronger inhibition) entry was “inactive”.

For `COc1cc(CC(=O)NCc2cccs2)cc(OC)c1OC`, the normalized B-score (activity score, 25-100; higher = stronger inhibition) entry is “inactive”. As for `C[C@H]1CCC(=O)N([C@H](CSc2ccccc2)Cc2ccccc2)CC1`, the normalized B-score (activity score, 25-100; higher = stronger inhibition) was 25 (active). Next, `CCOc1ccc(S(=O)(=O)N2CCN(C(=S)NCC3CCCO3)CC2)cc1` (centres undefined): “inactive”; `CCCn1nnnc1NCc1ccc(OC)cc1`: “inactive”. The same measure for `S=C(NN=C1CCN(Cc2ccccc2)CC1)NC1CCCCC1`: “inactive”; for `COc1cccc(OC)c1C(=O)N1CCN(Cc2cccnc2)CC1`: “inactive”.

As for `CCC1CCCCN1C(=S)Nc1ccc(SC(F)F)cc1` (centres undefined), the normalized B-score (activity score, 25-100; higher = stronger inhibition) result is “inactive”. Next, `O=c1c(-c2ccc3c(c2)OCCO3)c(C(F)(F)F)oc2cc(O)cc(O)c12`: “inactive”; `CC1CCCCN1C(=O)Cn1c(=O)oc2cc(S(=O)(=O)N3CCCCC3)ccc21` (centres undefined): “inactive”; `C#CCOCCOCCOCCNc1nc(N2CCN(C(=O)CCCCCCCCCCNC(=O)[C@H](CCCCN)n3cc(C)nn3)CC2)nc(N2CCN(C(=O)CCCCCCCCCCNC(=O)[C@H](CO)n3cc(CCCSC)nn3)CC2)n1`: 100 (active). Next, `COc1ccccc1CNC(=O)Cn1c(=O)oc2cc(Cl)ccc21`: “inactive”; `N#Cc1c(-c2ccccc2)nc(SCc2cccc(C(F)(F)F)c2)[nH]c1=O`: 100 (active). For `Cc1c(C)c2c(OCC(=O)NCCCO)cc3c(c2oc1=O)CCC(C)(C)O3`, the normalized B-score (activity score, 25-100; higher = stronger inhibition) entry was “inactive”.

Regarding `CCCC(C)n1[nH]c(=O)c2c(C)cc(C)nc21` (centres undefined), the normalized B-score (activity score, 25-100; higher = stronger inhibition) entry was “inactive”. The same measure for `CCCN1CC=C2C(C#N)=C(N)C(C#N)(C#N)C(c3cc(OC)ccc3OC)C2C1` (centres undefined): “inactive”; for `CCOC(=O)C(Sc1ncc(C#N)c(N)n1)C(C)C` (centres undefined): 100 (active); for `O=C(NNS(=O)(=O)c1ccccc1C(F)(F)F)c1cc2ncc(C(F)(F)F)cc2s1`: “inactive”. Consider `COc1cccc(-n2c(SCC(=O)NC3CCCCC3)nc3n[nH]c(C)c3c2=N)c1`, for which the normalized B-score (activity score, 25-100; higher = stronger inhibition) result was “inactive”.

As to `COc1cccc(CNCCc2c[nH]c3ccccc23)c1OCc1ccccc1F`, the normalized B-score (activity score, 25-100; higher = stronger inhibition) was 100 (active). `O=C(Cc1c(F)cccc1Cl)Nc1ccc(-n2cnnn2)cc1`: the normalized B-score (activity score, 25-100; higher = stronger inhibition) result was “inactive”. Take `c1ccc(-c2nnc(SCc3nc4ccccc4[nH]3)o2)cc1`: the normalized B-score (activity score, 25-100; higher = stronger inhibition) is 25 (active).

In the case of `Cc1ccccc1NC(=O)NCC1CCN(Cc2cccc(Cl)c2)CC1`, the normalized B-score (activity score, 25-100; higher = stronger inhibition) result was “inactive”. Next, `CCN1CC=C2C(C#N)=C(N)C(C#N)(C#N)[C@H](c3ccoc3)[C@H]2C1`: “inactive”; `Cc1cccc2c1cnn2C(=O)CCC(=O)NC1CCCCC1`: “inactive”. `CCC(=O)Nc1ccc2nc(C)n(Cc3ccccc3Cl)c(=O)c2c1`: the normalized B-score (activity score, 25-100; higher = stronger inhibition) is 100 (active). Next, `Cc1cc([N+](=O)[O-])ccc1NC1CCCC1`: “inactive”.
